# According to PubChem BioAssay (EPA / NIEHS):
# Results filed as inconclusive are left out. Activity calls are given as the source filed them. Rule for the calls, unless noted: active = hit-call score of the fitted dose curve at least 0.9, where 1 is the maximum; inconclusive = response in the unintended direction; inactive = score below 0.9.
# Legend:
# [1] = molecular target: Nucleoli Translocation, AR (gene 367) (UniProt P10275); assay: UPITT_HCI_U2OS_AR_TIF2_Nucleoli_Antagonist: University of Pittsburgh U2OS Androgen Receptor-Transcriptional Intermediary Factor 2 (AR-TIF2) Antagonism High Content Imaging Assay for Nucleoli Translocation (AID 2283997)
# Summary of the method: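 Antagonism is read as loss of nucleolar AR-RFP signal relative to DHT, imaged in U2OS cells also carrying GFP-TIF2. Compounds screened at 20 uM final, 0.2% DMSO; primary actives retested in triplicate.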
# [2] = molecular target: Nucleoli Translocation, AR (gene 367) (UniProt P10275); assay: UPITT_HCI_U2OS_AR_TIF2_Nucleoli_Agonist: University of Pittsburgh U2OS Androgen Receptor-Transcriptional Intermediary Factor 2 (AR-TIF2) Agonism High Content Imaging Assay for Nucleoli Translocation (AID 2283998)
# Summary of the method: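 RFP-AR / GFP-TIF2 cells; cpds diluted in serum-free medium; single-point screen 20 uM final (0.2% DMSO), actives confirmed in triplicate; conc-response 0.195–50 uM final (0.5% DMSO). Readout: nucleolar red fluorescence, positive direction vs DMSO.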
# [3] = molecular target: Ratio of Nucleoli Translocation and Cytoplasm, AR (gene 367) (UniProt P10275); assay: UPITT_HCI_U2OS_AR_TIF2_Nucleoli_Cytoplasm_Ratio_Antagonist: University of Pittsburgh U2OS Androgen Receptor-Transcriptional Intermediary Factor 2 (AR-TIF2) Antagonism High Content Imaging Assay for Ratio of Nucleoli Translocation and Cytoplasm (AID 2283999);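 note: antagonists lower the DHT-driven ratio of nucleolar to cytoplasmic red signal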
# Summary of the method: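 This antagonist-mode endpoint tracks AR-RFP localisation, the nucleolus-to-cytoplasm intensity ratio, in TIF2-GFP-coexpressing U2OS cells. DMSO stays at or below 0.5%; testing spans 20 uM single-dose and 0.195–50 uM series, with DHT setting the activity baseline.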
# [4] = molecular target: Ratio of Nucleoli Translocation and Cytoplasm, AR (gene 367) (UniProt P10275); assay: UPITT_HCI_U2OS_AR_TIF2_Nucleoli_Cytoplasm_Ratio_Agonist: University of Pittsburgh U2OS Androgen Receptor-Transcriptional Intermediary Factor 2 (AR-TIF2) Agonism High Content Imaging Assay for Ratio of Nucleoli Translocation and Cytoplasm (AID 2284000);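 note: hits raise the red nucleolar to cytoplasm ratio above vehicle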
# Summary of the method: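 Compounds tested at 20 uM final in primary screen (0.2% DMSO) and 0.195-50 uM final in dose-response (0.5% DMSO). Imaging of human U2OS cells bearing RFP-AR and GFP-TIF2; endpoint is nucleoli/cytoplasm red signal ratio, positive direction relative to DMSO.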
# [5] = CCTE_Simmons_MITO_max_resp_rate: CCTE's HepG2 Seahorse XF Respirometric Screening Assay at Maximal Respiratory State [uncoupled], Simmons Lab (AID 2284002; active = hit-call score of the fitted dose curve at least 0.9, where 1 is the maximum; inactive = score below 0.9); conditions: actives raise or lower the signal
# Summary of the method: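 HepG2, Seahorse XF96, maximal OCR post-FCCP. Cpd 125 nM–100 uM final (7 conc), n=3 biological. Kinetic reads every 6 min (3 min mix/3 min measure) over 72 min; fit bidirectional vs DMSO.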
# [6] = tested on: DIO1 (gene 1733); assay: CCTE_GLTED_hDIO1: CCTE's human Deiodinase 1 (DIO1) Inhibition Assay, Great Lakes Toxicology and Ecology Division (GLTED) Lab (AID 2283987);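 note: isolated human DIO1 enzyme in a cell-free setup rather than cells; enzyme activity read as free iodide liberated from substrate via Sandell-Kolthoff colorimetry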
# Summary of the method: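 Steps: human DIO1 enzyme plus test chemical, 3 h incubation; free iodide then quantified in a second Sandell-Kolthoff step by absorbance. DMSO served as negative control and baseline.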
# [7] = molecular target: Retinoic acid receptor RXR-alpha (Homo sapiens) (UniProt P19793); assay: TOX21_TR_RXR_BLA_Antagonist_Followup_ratio: Tox21 Thyroid Hormone Receptor beta Retinoid X Receptor alpha (RXRa) Antagonism Beta-lactamase (BLA) Follow-Up Assay, Ratio (AID 2283972)
# Summary of the method: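 Beta-lactamase reporter readout as cleaved/uncleaved substrate ratio (460:530 nm) after 2 h substrate loading at room temperature. GAL4-RXRa bla HEK293T cells were exposed 16 h at 37C to 11-point compound series; loss of signal scored against DMSO baseline.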
# [8] = CCTE_Harrill_HTTr_Viability_DMEM_6hr: (Pilot) CCTE's 6-hour Cell Viability Assessment for the High-Throughput Transcriptomics (HTTr) Platform, in MCF-7 cells cultured in DMEM + 10% fetal bovine serum, Harrill Lab (AID 2283973; active = hit-call score of the fitted dose curve at least 0.9, where 1 is the maximum; inactive = score below 0.9)
# Summary of the method: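 Propidium iodide uptake imaged by high-content analysis after six hours of chemical treatment in an eight-concentration series. Cells: MCF-7 grown in DMEM with 10% fetal bovine serum; DMSO as baseline.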
# [9] = CCTE_Harrill_HTTr_Viability_DMEM_12hr: (Pilot) CCTE's 12-hour Cell Viability Assessment for the High-Throughput Transcriptomics (HTTr) Platform, in MCF-7 cells cultured in DMEM + 10% fetal bovine serum, Harrill Lab (AID 2283974; active = hit-call score of the fitted dose curve at least 0.9, where 1 is the maximum; inactive = score below 0.9)
# Summary of the method: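 Propidium iodide dye exclusion imaged by high-content microscopy after 12 h chemical exposure (eight concentrations) of MCF-7 cells grown in DMEM plus 10% FBS; values fitted in both directions relative to DMSO.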
# [10] = CCTE_Harrill_HTTr_Viability_DMEM_24hr: (Pilot) CCTE's 24-hour Cell Viability Assessment for the High-Throughput Transcriptomics (HTTr) Platform, in MCF-7 cells cultured in DMEM + 10% fetal bovine serum, Harrill Lab (AID 2283975; active = hit-call score of the fitted dose curve at least 0.9, where 1 is the maximum; inactive = score below 0.9)
# Summary of the method: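 Pilot study: propidium iodide dye exclusion, imaged by high content microscopy, after 24 h compound exposure (eight concentrations) in MCF-7 cultured in DMEM + 10% fetal bovine serum; DMSO served as negative control and baseline.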
# [11] = CCTE_Harrill_HTTr_Viability_PRF_DMEM_6hr: (Pilot) CCTE's 6-hour Cell Viability Assessment for the High-Throughput Transcriptomics (HTTr) Platform, in MCF-7 cells cultured phenol red-free DMEM + 10% charcoal-stripped fetal bovine serum, Harrill Lab (AID 2283976; active = hit-call score of the fitted dose curve at least 0.9, where 1 is the maximum; inactive = score below 0.9)
# Summary of the method: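 Membrane integrity by high-content imaging of propidium iodide uptake, six hours after dosing with eight concentrations. Cells: MCF-7 grown in phenol red-free DMEM plus 10% charcoal-stripped serum; DMSO serves as baseline for bidirectional fits.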
# [12] = CCTE_Harrill_HTTr_Viability_PRF_DMEM_12hr: (Pilot) CCTE's 12-hour Cell Viability Assessment for the High-Throughput Transcriptomics (HTTr) Platform, in MCF-7 cells cultured in phenol red-free DMEM + 10% charcoal-stripped fetal bovine serum, Harrill Lab (AID 2283977; active = hit-call score of the fitted dose curve at least 0.9, where 1 is the maximum; inactive = score below 0.9)
# Summary of the method: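 Membrane integrity was scored via propidium iodide dye exclusion imaging, fitted in both directions relative to DMSO. Compounds ran as eight-point dilutions for 12 hours on MCF-7 grown in phenol red-free DMEM plus 10% charcoal-stripped serum.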
# [13] = TOX21_TR_RXR_BLA_Antagonist_Followup_viability: Viability Assessment in the Tox21 Thyroid Hormone Receptor beta Retinoid X Receptor alpha (RXRa) Antagonism Beta-lactamase (BLA) Follow-Up Assay (AID 2283979)
# Summary of the method: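 Follow-up compounds (11 concentrations, triplicate) were incubated 16 h at 37C/5% CO2 with HEK293T RXRa-bla cells seeded at 2,500/well in charcoal-stripped-serum medium. ATP content by CellTiter-Glo luminescence gave viability; curves fitted in both directions against DMSO.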
# [14] = CCTE_Harrill_HTTr_Viability_PRF_DMEM_24hr: (Pilot) CCTE's 24-hour Cell Viability Assessment for the High-Throughput Transcriptomics (HTTr) Platform, in MCF-7 cells cultured in phenol red-free DMEM + 10% charcoal-stripped fetal bovine serum, Harrill Lab (AID 2283980; active = hit-call score of the fitted dose curve at least 0.9, where 1 is the maximum; inactive = score below 0.9)
# Summary of the method: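 Propidium iodide exclusion imaged at 24 h after dosing scores viability; cells were MCF-7 grown in phenol red-free DMEM plus 10% charcoal-stripped serum, tested in eight concentrations, fitted in both directions against DMSO.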
# [15] = CCTE_Harrill_HTTr_Apoptosis_DMEM_6hr: (Pilot) CCTE's 6-hour Apoptosis Assessment for the High-Throughput Transcriptomics (HTTr) Platform, in MCF-7 cells cultured in DMEM + 10% fetal bovine serum, Harrill Lab (AID 2283981; active = hit-call score of the fitted dose curve at least 0.9, where 1 is the maximum; inactive = score below 0.9)
# Summary of the method: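 MCF-7 cells grown in DMEM + 10% FBS were exposed for 6 hours to an eight-point dilution series. CellEvent Caspase 3/7 Green signal was imaged; activity fitted bidirectionally against DMSO.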
# [16] = CCTE_Harrill_HTTr_Apoptosis_DMEM_12hr: (Pilot) CCTE's 12-hour Apoptosis Assessment for the High-Throughput Transcriptomics (HTTr) Platform, in MCF-7 cells cultured in DMEM + 10% fetal bovine serum, Harrill Lab (AID 2283982; active = hit-call score of the fitted dose curve at least 0.9, where 1 is the maximum; inactive = score below 0.9)
# Summary of the method: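 Caspase-3/7 activity was measured by high-content imaging (CellEvent Caspase 3/7 Green) after a 12-hour exposure of MCF-7 cells grown in DMEM with 10% FBS. Eight-point concentration series, fitted bidirectionally against vehicle.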
# [17] = CCTE_Harrill_HTTr_Apoptosis_DMEM_24hr: (Pilot) CCTE's 24-hour Apoptosis Assessment for the High-Throughput Transcriptomics (HTTr) Platform, in MCF-7 cells cultured in DMEM + 10% fetal bovine serum, Harrill Lab (AID 2283983; active = hit-call score of the fitted dose curve at least 0.9, where 1 is the maximum; inactive = score below 0.9)
# Summary of the method: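 Caspase-3/7 activity read by high-content imaging (CellEvent Green reagent) 24 h after dosing. MCF-7 cells grown in DMEM with 10% FBS received an eight-point concentration series; fits were bidirectional versus DMSO.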
# [18] = CCTE_Harrill_HTTr_Apoptosis_PRF_DMEM_6hr: (Pilot) CCTE's 6-hour Apoptosis Assessment for the High-Throughput Transcriptomics (HTTr) Platform, in MCF-7 cells cultured phenol red-free DMEM + 10% charcoal-stripped fetal bovine serum, Harrill Lab (AID 2283984; active = hit-call score of the fitted dose curve at least 0.9, where 1 is the maximum; inactive = score below 0.9)
# Summary of the method: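 Caspase-3/7 activity (CellEvent Green) read by high-content imaging 6 h after dosing, eight concentrations. Cells: MCF-7, phenol red-free DMEM with 10% charcoal-stripped serum. Curves fit both directions against DMSO.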
# [19] = CCTE_Harrill_HTTr_Apoptosis_PRF_DMEM_12hr: (Pilot) CCTE's 12-hour Apoptosis Assessment for the High-Throughput Transcriptomics (HTTr) Platform, in MCF-7 cells cultured in phenol red-free DMEM + 10% charcoal-stripped fetal bovine serum, Harrill Lab (AID 2283985; active = hit-call score of the fitted dose curve at least 0.9, where 1 is the maximum; inactive = score below 0.9)
# Summary of the method: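 Caspase-3/7 activity by CellEvent Green high content imaging after 12 h compound exposure (eight concentrations) in MCF-7 grown in phenol red-free DMEM plus 10% charcoal-stripped serum; DMSO as baseline.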
# [20] = CCTE_Harrill_HTTr_Apoptosis_PRF_DMEM_24hr: (Pilot) CCTE's 24-hour Apoptosis Assessment for the High-Throughput Transcriptomics (HTTr) Platform, in MCF-7 cells cultured in phenol red-free DMEM + 10% charcoal-stripped fetal bovine serum, Harrill Lab (AID 2283986; active = hit-call score of the fitted dose curve at least 0.9, where 1 is the maximum; inactive = score below 0.9)
# Summary of the method: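 Eight concentrations tested for 24 h on MCF-7 grown in charcoal-stripped serum, phenol red-free DMEM. High content imaging of CellEvent Caspase 3/7 Green signal gives apoptosis read-out, fitted both ways relative to DMSO.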
# Nucleoli Translocation, AR (gene 367), sequence (P10275 whole entry, looked up): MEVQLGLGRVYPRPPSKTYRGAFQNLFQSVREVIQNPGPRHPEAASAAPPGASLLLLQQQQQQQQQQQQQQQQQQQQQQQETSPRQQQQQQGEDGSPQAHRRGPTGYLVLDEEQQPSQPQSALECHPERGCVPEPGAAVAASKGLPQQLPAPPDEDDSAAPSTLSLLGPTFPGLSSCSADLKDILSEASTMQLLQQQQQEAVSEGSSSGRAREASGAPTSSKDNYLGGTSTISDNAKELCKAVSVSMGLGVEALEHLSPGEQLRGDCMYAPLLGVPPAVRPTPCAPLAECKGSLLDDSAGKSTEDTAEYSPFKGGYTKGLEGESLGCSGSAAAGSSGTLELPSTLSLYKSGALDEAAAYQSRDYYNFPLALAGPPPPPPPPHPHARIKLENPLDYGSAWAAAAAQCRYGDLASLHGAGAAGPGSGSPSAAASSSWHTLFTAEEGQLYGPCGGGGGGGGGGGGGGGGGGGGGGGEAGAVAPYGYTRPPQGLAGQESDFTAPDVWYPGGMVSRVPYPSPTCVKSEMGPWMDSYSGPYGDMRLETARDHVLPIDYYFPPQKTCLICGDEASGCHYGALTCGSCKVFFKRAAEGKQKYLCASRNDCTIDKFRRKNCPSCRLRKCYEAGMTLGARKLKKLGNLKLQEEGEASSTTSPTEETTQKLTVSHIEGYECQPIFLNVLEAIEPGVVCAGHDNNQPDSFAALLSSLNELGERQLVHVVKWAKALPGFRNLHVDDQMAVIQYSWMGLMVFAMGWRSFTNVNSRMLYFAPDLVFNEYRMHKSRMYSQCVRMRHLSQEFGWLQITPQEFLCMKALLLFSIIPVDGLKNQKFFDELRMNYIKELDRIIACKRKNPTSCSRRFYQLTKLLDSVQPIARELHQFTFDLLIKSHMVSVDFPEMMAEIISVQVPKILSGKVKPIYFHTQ
# Ratio of Nucleoli Translocation and Cytoplasm, AR (gene 367), sequence (P10275 whole entry, looked up): as above
# Retinoic acid receptor RXR-alpha (Homo sapiens), sequence (P19793 whole entry, looked up, the tested form may be a part): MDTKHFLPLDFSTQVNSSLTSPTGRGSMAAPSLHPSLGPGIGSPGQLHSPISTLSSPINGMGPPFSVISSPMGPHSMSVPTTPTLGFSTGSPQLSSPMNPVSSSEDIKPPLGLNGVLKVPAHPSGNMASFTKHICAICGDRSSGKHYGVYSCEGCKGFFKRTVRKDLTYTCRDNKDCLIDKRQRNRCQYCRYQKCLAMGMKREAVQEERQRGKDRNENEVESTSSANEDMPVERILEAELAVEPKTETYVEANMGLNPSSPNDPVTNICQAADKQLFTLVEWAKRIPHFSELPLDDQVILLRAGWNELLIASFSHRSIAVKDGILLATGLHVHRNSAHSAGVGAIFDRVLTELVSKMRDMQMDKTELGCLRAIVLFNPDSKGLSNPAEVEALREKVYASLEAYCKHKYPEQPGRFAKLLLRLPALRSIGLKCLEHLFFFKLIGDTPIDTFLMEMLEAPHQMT
structure (smiles),measurement,setting,value
CCCOc1nn(C(=O)NS(=O)(=O)c2ccccc2C(=O)OC)c(=O)n1C,outcome,[1],inactive
same,outcome,[2],inactive
same,outcome,[3],inactive
same,outcome,[4],inactive
CCOP(=O)(NC(C)C)Oc1ccc(SC)c(C)c1 (configuration not stated),outcome,[1],inactive
same,outcome,[2],inactive
same,outcome,[3],inactive
same,outcome,[4],inactive
CNC(=O)ON=C(SC)C(=O)N(C)C,outcome,[1],inactive
same,outcome,[2],inactive
same,outcome,[3],inactive
C[N+]1(C)CCCCC1,outcome,[1],inactive
same,outcome,[2],inactive
same,outcome,[3],inactive
same,outcome,[4],inactive
CC(C)N(C(=O)SCC(Cl)=C(Cl)Cl)C(C)C,outcome,[5],inactive
CCCCOC(=O)[C@@H](C)Oc1ccc(Oc2ccc(C#N)cc2F)cc1,outcome,[5],inactive
CCc1cccc(CC)c1N(COC)C(=O)CCl,AC50,[1],20.1 µM (active)
same,outcome,[2],inactive
same,AC50,[3],12.8 µM (active)
same,outcome,[4],inactive
same,AC50,[5],13.8 µM (active)
CCCSP(=O)(OCC)SCCC,outcome,[1],inactive
same,outcome,[2],inactive
same,outcome,[3],inactive
same,outcome,[4],inactive
same,AC50,[5],38.1 µM (active)
CCOC(=O)COc1cc(-c2nn(C)c(OC(F)F)c2Cl)c(F)cc1Cl,outcome,[1],inactive
same,outcome,[2],inactive
same,outcome,[4],inactive
C[Si](Cn1cncn1)(c1ccc(F)cc1)c1ccc(F)cc1,AC50,[5],16.2 µM (active)
COP(=O)(OC)OC(Br)C(Cl)(Cl)Br (configuration not stated),AC50,[1],13.6 µM (active)
same,AC50,[2],79 µM (active)
same,outcome,[3],inactive
same,AC50,[4],77.9 µM (active)
same,outcome,[5],inactive
Cc1nn(-c2cc(NS(C)(=O)=O)c(Cl)cc2Cl)c(=O)n1C(F)F,outcome,[1],inactive
same,outcome,[2],inactive
same,outcome,[3],inactive
same,outcome,[4],inactive
CCOC(=O)CC(SP(=O)(OC)OC)C(=O)OCC (configuration not stated),outcome,[6],inactive
CCCOCC(=Nc1ccc(Cl)cc1C(F)(F)F)n1ccnc1,AC50,[6],16.2 µM (active)
same,AC50,[5],15.4 µM (active)
FC(F)C(F)(F)OCC(Cn1cncn1)c1ccc(Cl)cc1Cl (configuration not stated),AC50,[5],22.5 µM (active)
CC(COc1ccc(Oc2ccccc2)cc1)Oc1ccccn1 (configuration not stated),outcome,[1],inactive
same,outcome,[3],inactive
same,outcome,[5],inactive
CC(C)=CC1C(C(=O)OCN2C(=O)C3=C(CCCC3)C2=O)C1(C)C (configuration not stated),outcome,[1],inactive
same,outcome,[2],inactive
same,outcome,[3],inactive
same,AC50,[5],39.9 µM (active)
CC[C@H](C)[C@H]1O[C@]2(C=C[C@@H]1C)C[C@@H]1C[C@@H](C/C=C(\C)[C@@H](O[C@H]3C[C@H](OC)[C@@H](O[C@H]4C[C@H](OC)[C@@H](NC)[C@H](C)O4)[C@H](C)O3)[C@@H](C)/C=C/C=C3\CO[C@@H]4[C@H](O)C(C)=C[C@@H](C(=O)O1)[C@]34O)O2,AC50,[6],26 µM (active)
same,AC50,[5],97.8 µM (active)
COc1ccc(C(=CC(=O)N2CCOCC2)c2ccc(Cl)cc2)cc1OC,AC50,[1],3.21 µM (active)
same,outcome,[2],inactive
same,AC50,[3],2.52 µM (active)
same,outcome,[4],inactive
CC1(C(=O)Nc2ccc(O)c(Cl)c2Cl)CCCCC1,AC50,[5],31.4 µM (active)
C=C(C)[C@H]1Cc2c(ccc3c2O[C@@H]2COc4cc(OC)c(OC)cc4[C@@H]2C3=O)O1,outcome,[7],inactive
same,outcome,[8],inactive
same,outcome,[9],inactive
same,AC50,[10],0.0311 µM (active)
same,outcome,[11],inactive
same,outcome,[12],inactive
same,outcome,[13],inactive
same,AC50,[14],0.0246 µM (active)
same,outcome,[15],inactive
same,outcome,[16],inactive
same,outcome,[17],inactive
same,outcome,[18],inactive
same,outcome,[19],inactive
same,outcome,[20],inactive
same,AC50,[1],50 µM (active)
same,outcome,[2],inactive
same,outcome,[3],inactive
same,outcome,[4],inactive
same,AC50,[5],0.0663 µM (active)
